Experimental findings from ChEMBL document CHEMBL4888484, “Replenishing the malaria drug discovery pipeline: Screening and hit evaluation of the MMV Hit Generation Library 1 (HGL1) against asexual blood stage Plasmodium falciparum ,using a nano luciferase reporter read-out” (2022) are described below.

The structures appear in SMILES notation. Out of some 4,800 compounds screened, about 420 (8.8%) showed an effect of 50% or more. Many of the other results were omitted from the sample, so strong results are more common in it than they were.

The assay has as its system Plasmodium falciparum. Briefly: Confirmatory screen in NF54 nanoGlo assay, in single point, at 2uM, 72h. The assay is classed as functional, Erythrocyte. The note with it: timepoint 72 hour.
A word on the % Inhibition: it is the change of the read-out against control, counted positive when it falls. `C[C@H]1CCCN(c2nc3ncn(CC(=O)Nc4ccccc4C(F)(F)F)c(=O)c3s2)C1`: the “% Inhibition” value is on record as -15%.
Then `CC(C)N(CC(=O)Nc1nccs1)Cc1ccccn1`, with 68%; and `Cn1c2ccc(Br)cc2c2cc(NS(=O)(=O)c3ccccc3)ccc21`, with 4%.
In the case of `Cc1ccc(C)n1-c1ccc(Cl)c(C(=O)NC[C@H]2COCCO2)c1` it was -4%.
Then `Cc1ccc(NC(=O)c2c(C)nc3sc(C(=O)NCc4ccccc4)c(N)c3c2-c2cccs2)c(C)c1`, with 2%; and `CNC(=O)N1CCN(c2cc(C)nc(C3CC3)n2)CC1`, with -18%; and `CN1CCN(C(=O)[C@H](C(=O)c2ccccc2)n2cc(Cl)ccc2=O)CC1`, with -9%.
Turning to `c1cc(CN2CCN(C3CCCCCC3)CC2)ccn1`, the “% Inhibition” value came to -18%.
Then `COCc1cc(=O)n(CC(=O)NCc2ccccc2Cl)c(N2CCCC2)n1`, with -11%.
In the case of `Cn1cc(-c2ccc(Cl)cc2)c2ncn(CC(=O)Nc3cccc(Cl)c3)c(=O)c21` it was -5%.
In the case of `Cc1ccc(S(=O)(=O)NCC2(CNS(=O)(=O)c3ccc(C)cc3)CN(S(=O)(=O)c3ccc(C)cc3)C2)cc1` it was 7%.
`O=C(Nc1[nH]c(=O)ncc1F)c1coc(-c2ccccc2)n1`: the “% Inhibition” value turned out to be 80%.
For the compound `Cc1c(C(=O)NC[C@](C)(O)c2ccc(F)cc2F)cnn1C`, the “% Inhibition” value is recorded as 7%.
In the case of `Cc1cccc(C(=O)ON2C(=O)CCC2=O)c1` it was -11%; in that of `O[C@H]1CNCC[C@@H]1Nc1cc(-c2ccccc2)nc2ccccc12`, 46%.
With `COc1ccc(S(=O)(=O)N(CC(=O)N2CCN(Cc3ccc4c(c3)OCO4)CC2)C2CCCCC2)cc1OC`, the “% Inhibition” value was -3%.
As for `CC(C)n1[nH]c(=O)c2c(C3CCCCC3)c3sc(=O)[nH]c3nc21`, the “% Inhibition” value is listed as -3%.
In the case of `CCn1nc(C)c(CN(C)C(=O)c2nn3cccnc3c2Cl)c1C` it was -2%.
Consider `CCCN(CCC)C(=O)CCC(=O)N[C@]1(C(F)(F)F)CCc2ccccc21`, for which the “% Inhibition” value is listed as 15%.
In the case of `Cc1cc(C)c(S(=O)(=O)N2CCC(C)(C(=O)NCc3ccc4c(c3)OCO4)CC2)cc1C` it was 3%.
In the case of `CC(C)NC(=O)N(C)Cc1ccc(F)cc1` it was 0%; in that of `COc1cccc(-c2cc(C(=O)Nc3ccc(F)c(Cl)c3)c3c(C)nn(C)c3n2)c1`, -4%; in that of `CCc1cccc(NC(=O)Cn2ccc3ccc(-c4nnc(C)o4)cc32)c1`, 81%.
In the case of `CCN(CC)S(=O)(=O)c1ccc2c(c1)CCCN2C(=O)c1ccc2ccccc2c1` it was 1%; in that of `CC(C)(CC(=O)O)CC(=O)Nc1ccc(Cc2nnc3ccccn23)cc1`, -4%; in that of `CC1CC(C)(C)CCC1NC(=O)NC1CCN(C)C1=O` (stereo not drawn), -4%.
Regarding `CCc1cc(C(=O)N(CC)c2ccccc2)c2c(C)noc2n1`, the “% Inhibition” value is reported as -7%.
In the case of `Cn1c(-c2ccc(-c3ccccc3)cc2)cn2cc(-c3cccc(Br)c3)nc12` it was 0%; in that of `COc1cc(OC)c(S(=O)(=O)NC(C)C)cc1S(=O)(=O)NC(C)C`, -4%.
Then `Cn1cc(-c2noc(Cc3c(F)cccc3Cl)n2)ccc1=O`, with -1%.
Then `COCc1nsc(N2CCC(c3ccccc3)CC2C)n1` (stereo not drawn), with 1%; and `CC(C)c1ccc2ncnc(N[C@H]3CCc4[nH]cnc4C3)c2c1`, with 97%.
For `C=CCS(=O)(=O)NC(=O)c1cc(C)c(C)cc1Cl`, the “% Inhibition” value is -2%.
Then `Cn1c(N2CCN(Cc3ccc4c(c3)OCO4)CC2)cc(=O)n(C)c1=O`, with -12%; and `O=C1CC(c2cccc(NC(=O)CCc3ccccn3)c2)CC(=O)N1`, with 3%.
Then `Cc1ccc(S(=O)(=O)Nc2ccccc2-c2nnc(-c3c(NS(=O)(=O)c4ccc(C)cc4)ccc4ccccc34)o2)cc1`, with -14%; and `O=C(COc1ccc(Cl)cc1)n1c2ccccc2c2ccccc21`, with -3%.
With `Cc1ccc([C@@H]2CC(=O)Nc3nc(N4CCN(CCO)CC4)nc(O)c32)cc1`, the “% Inhibition” value is 2%.
In the case of `COc1ccc(CCc2nc(NC(=O)c3[nH]nc4c3CCC4)n[nH]2)cc1` it was -1%; in that of `O=C1CC(c2cccc(Br)c2)N(S(=O)Oc2ccccc2)c2ccccc21` (stereo not drawn), 4%; in that of `Cc1ccc(CC(=O)N2CCC(NC(=O)OC(C)(C)C)CC2C)o1` (stereo not drawn), -7%.
In the case of `COc1ccc(C(=O)N2CC(C(=O)O)CCC2c2ccccc2)cc1` (stereo not drawn) it was 3%.
Then `CCS(=O)(=O)N1CCN(c2c(C)n(-c3ccccc3)c(=O)n(C)c2=O)CC1`, with 2%; and `O=C(Cc1ccccc1F)N1CC(n2cnnc2C2CCOCC2)C1`, with -14%; and `Cc1cncc(C(=O)N2CC(n3cnnc3C)C2)c1`, with -19%.
As for `COc1ccc(-n2ncc(Oc3cccc(C)c3)c(Nc3cccc(C(=O)NCc4ccc(F)cc4)c3)c2=O)cc1`, the “% Inhibition” value is 50%.
In the case of `COc1ccc(CC[C@](C)(O)c2cc(C(N)=O)no2)cc1` it was -9%.
Then `CC(C)NC(=O)[C@H](C)N(C)Cc1nccn1CC(F)(F)F`, with -1%; and `O=C(N[C@@H](N1CCCCC1)C(Cl)(Cl)Cl)c1cccnc1`, with 2%.
Regarding `NS(=O)(=O)c1ccc(CCNc2nc(-c3ccccc3)nc3ccccc23)cc1`, the “% Inhibition” value is given as -2%.
In the case of `Cc1nn(C)c(NC(=O)c2ccc(C(C)(C)C)cc2)c1C1=CCCCC1`, the “% Inhibition” value is recorded as 15%.
For `Cc1nn(C(C)(C)C)c2nc(C3CC3)cc(C(=O)N(C)c3ccccc3)c12`, the “% Inhibition” value is 81%.
In the case of `Cc1noc(Cl)c1CC(=O)N1CCCC(C)(C)CC1` it was 38%; in that of `CC(C)(CNC(=O)[C@](C)(N)c1ccccc1)C(=O)O`, -11%.
In the case of `COCCN(c1ccncc1)S(C)(=O)=O` it was 6%; in that of `CCS(=O)(=O)C1CN(C(=O)c2ccnn2C2CCCC2)C1`, -7%.
Then `O=C(NCC1CCCCC1O)c1cnn2ccncc12` (stereo not drawn), with -12%; and `COc1ccc2[nH]c(-c3nnc(Cn4c(C)cc5ccccc54)s3)cc2c1`, with 2%; and `CCOc1ccccc1C(=O)Nc1c(-n2cnnc2)nn(C)c1C`, with 2%.
Consider `COc1ccc(CNC(=O)Nc2ccc3c(c2)N(C(=O)c2ccccc2)CCC3)cc1OC`, for which the “% Inhibition” value stood at 25%.
Then `COc1ccc(S(=O)(=O)N2CCC(c3cc(N)on3)CC2)cc1Cl`, with 46%; and `COc1cccc(-c2cc(O)cc(CC[C@H]3CCCCN3)c2)n1`, with 73%.
In the case of `Cc1nn(C)c2c(N3CCc4ccccc4C3)nc(C3CC3)nc12` it was -7%; in that of `Cc1c([C@@H](NCc2ncccc2O)C(C)C)oc2ccccc12`, 99%.
In the case of `Cc1nccc(N(C)C2CC(Oc3ccccc3)C2(C)C)n1` (stereo not drawn) it was -5%.
Take `CN(Cc1nnc[nH]1)C(=O)C1(C)CCC1`: the “% Inhibition” value was -11%.
In the case of `Cc1nn(C)c(C)c1-c1cc(C(=O)Nc2sc3c(c2C#N)CCCC3)c2ccccc2n1` it was -13%; in that of `COc1ccc(CN2CC[C@@H]3C(=O)NCCCCCCN(Cc4ccncc4)[C@@H]3C2)cc1Cn1ccnc1`, 47%.
As to `CCCCCc1c(C)nc2[nH]n(-c3ccccc3)c(=O)c2c1O`, the “% Inhibition” value is given as -19%.
In the case of `CC1CN(C(=O)Cn2nnc3ccccc3c2=O)CC1N(C)C` (stereo not drawn) it was -4%; in that of `CN(CC(=O)N(C)C1CCC(c2ccccc2)CC1)c1cnccn1` (stereo not drawn), -8%.
Then `CC(C)c1cc(C(=O)N2CC3CC4CC3C2C4O)n[nH]1` (stereo not drawn), with 1%; and `NS(=O)(=O)c1ccc(-c2noc(C3(c4cccc(F)c4)CCC3)n2)cc1`, with -9%; and `CCC(C)NCC(O)Cn1c(-c2ccccc2)c(-c2ccccc2)c2cc(C)ccc21` (stereo not drawn), with 92%.
Then `Cc1cc(=O)n2ncc(C(=O)NCc3cc(F)cc(F)c3)c2[nH]1`, with -13%; and `C[n+]1ccc(-c2ncc(-c3ccccc3)o2)c2ccccc21`, with 75%; and `O=C(O)Cc1sc(-c2ccccc2)nc1O`, with 1%.
As to `Cc1cccc(Oc2nc3ccccc3n3c(=O)n(CC(=O)NCc4ccc(Cl)cc4)nc23)c1C`, the “% Inhibition” value is listed as -10%.
Then `Cc1ccc(S(=O)(=O)Nc2cc3nc4ccccc4nc3n2CCc2ccccc2)cc1`, with 100%; and `CCn1ccnc1C(=O)Nc1ccc(OC)nc1`, with -6%; and `COc1ccc(C(=O)Cn2nc(C)cc2C)cc1`, with -4%.
Then `COc1c[nH]c(C(=O)NC2CCN(Cc3ccccc3)CC2)cc1=O`, with 5%; and `CCOc1cc(CNc2cccc3ccccc23)cc(Br)c1OCC(=O)NC(C)(C)C`, with 89%; and `Cc1ccc(C(=O)C[n+]2cc(-c3ccc(-c4ccccc4)cc3)n(C)c2N)cc1`, with 4%.
As to `c1ccc(Cn2ncc3cc(-c4nc(C5CC5)no4)cnc32)cc1`, the “% Inhibition” value is listed as 3%.
In the case of `CC(C)c1nc(C2CN(C(=O)Nc3ccc(F)c(Cl)c3)C2)n(C)n1` it was 4%; in that of `COc1ccc(-c2cc(C(=O)Nc3ncc[nH]3)n[nH]2)cc1OC`, 29%; in that of `Cc1ccc(O)c(CNc2ccc3c(c2)OCC3(C)C)n1`, -7%.
Then `Cc1csc([C@@H](C#N)C(=O)c2ccncc2)n1`, with -11%.
In the case of `Cc1cc(C)cc(-c2cc3nc(C)cc(N4CCC(C(=O)NCc5cccc(F)c5)CC4)n3n2)c1` it was 79%; in that of `c1ccc2cc(-c3ccc4ccccc4n3)ccc2c1`, -1%; in that of `CCCCn1nc(NC(=O)c2cc(C3CC3)[nH]n2)cc1C`, -2%.
On to `Cc1nsc(N[C@@H]2C=C[C@H](CO)C2)n1`, for which the “% Inhibition” value is given as -3%.
In the case of `N#Cc1cc(S(=O)(=O)NCCN(C2CC2)S(=O)(=O)c2ccc(Cl)c(C#N)c2)ccc1Cl` it was 75%; in that of `O=C(Nc1cccnc1)c1ccc(-c2ccc(Cl)c(Cl)c2)o1`, 91%; in that of `Cc1ccc(CNC2CCN(C)CC2)c(OCc2ccco2)c1`, -3%.
As for `COc1cc(N2CCn3c(nc4cc(Cl)ccc43)C2)ccc1NC(=O)c1ccccc1OC`, the “% Inhibition” value was determined as 4%.
In the case of `Cn1c(-c2ccc(Br)cc2)c[n+](CC(=O)c2ccc(Br)cc2)c1N` it was -8%; in that of `Cc1cc(Br)ccc1N1CC[C@@H](C(=O)NC2CC2)C1=O`, 2%; in that of `O=C(CCn1ncc2c(Cl)cccc21)NCC1CCCC1`, -9%.
In the case of `CN(C)c1ccc(-c2nc([C@H]3CCOC3)cs2)cc1` it was 6%; in that of `CN1CCC2C(CCN2C(=O)Nc2ccc(Cl)c(C(F)(F)F)c2)C1` (stereo not drawn), 2%; in that of `CS(=O)(=O)N1CC[C@H](N(C(=O)NCCc2ccccc2)C2CCOCC2)C1`, -14%.
